LmPK inhibitor: LmPK (Leishmania mexicana) enzyme inhibition; Q27686; purified LmPK, Kinase-Glo ATP luminescence, 1 h; Potency, µM (top dose mostly 57.5 µM), for inactives: at the highest dose activity change, negative = inhibition, actives largely listed as inhibitors; 290,000 tested, 0.37% active; AID 1721; also: % is scaled to controls: 0 for no effect and ±100 for the full control effect
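0.1 nM LmPK, 0.5 mM PEP, 0.1 mM ADP; 50 mM imidazole pH 7.2, 7 mM MgCl2, 50 mM KCl; 1 h RT. Kinase-Glo luminescence readout, normalized to no-enzyme (full inhibition) and uninhibited wells.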
Giardia FBPA inh-1: blocks Giardia fructose-bisphosphate aldolase activity; 290,000 tested, 0.71% active; A8B2U2; Potency, µM (top dose mostly 59.6 µM), without a hit: at the highest dose activity, negative = inhibition, hits mostly inhibitors; purified Giardia FBPA; also: % is scaled to controls: 0 for no effect and ±100 for the full control effect; nearly all actives have a fitted effect of over 55% in size
Target sequence (A8B2U2 whole entry, looked up): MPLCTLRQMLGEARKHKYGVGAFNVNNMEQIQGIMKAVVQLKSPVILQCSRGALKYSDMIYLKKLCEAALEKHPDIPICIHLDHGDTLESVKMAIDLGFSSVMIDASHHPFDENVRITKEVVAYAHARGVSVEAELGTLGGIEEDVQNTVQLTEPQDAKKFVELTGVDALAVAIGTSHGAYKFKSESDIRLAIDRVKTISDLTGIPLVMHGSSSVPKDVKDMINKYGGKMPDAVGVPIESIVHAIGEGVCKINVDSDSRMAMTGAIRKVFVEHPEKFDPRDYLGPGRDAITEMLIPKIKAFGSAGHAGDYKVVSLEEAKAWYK
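Giardia FBPA (40 nM reagent) was preincubated 10 min at RT with compound (up to 57.5 uM final), then substrate plus GAPDH/TPI/NAD/arsenate coupling system with diaphorase/resazurin was added; resorufin fluorescence (525/598 nm) was read after 20 min.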
SARS PLpro yeast: inhibitors of SARS-CoV papain-like protease in yeast | S. cerevisiae expressing SARS-CoV PLpro, growth rescue | Potency, µM (top dose mostly 32.9 µM), for inactives: at the top dose activity, positive = growth rescue, hits mostly activators | 330,000 tested, 0.19% active | AID 485353; calls by dose curve; also: 0% is about no effect; nearly all actives have a fitted effect of over 55% in size
RE007 growth inh: less growth of the S. pombe RE007 Vpr strain | S. pombe RE007 Vpr strain, BacTiter-Glo ATP luminescence, 24 h | 360,000 tested, 0.21% active | Potency, µM (top dose mostly 92.2 µM), for the others: at the highest dose activity change, negative = less growth, hits mostly inhibitors; active = well fitted falling curve with a large enough effect; inconclusive = small, poorly fitted or top-dose-only effect; inactive = no such curve, though single readings can be large or run the other way; also: % is scaled to controls: 0 for no effect and ±100 for the full control effect; nearly all actives have a fitted effect of over 50% in size
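Fission yeast RE007 carrying one integrated HIV-1 vpr copy, seeded at OD 0.01 in PMG+AL medium with 23 nL pinned compound. Grown 24 h at 30 degrees; viability read by BacTiter-Glo luminescence after 5 min.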
Tb PYK inh: inhibitors of Trypanosoma brucei pyruvate kinase; TbPYK enzyme, Kinase-Glo Plus ATP luminescence, 45 min; Potency, µM (titrated, usually from 76.8 µM), for the others: top-dose activity, negative = inhibition, actives largely listed as inhibitors; 410,000 tested, 0.12% active; also: % is scaled to controls: 0 for no effect and ±100 for the full control effect; nearly all actives have a fitted effect of over 50% in size
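Luminescent Kinase-Glo Plus end-point after 45 min room-temperature reaction of T. brucei pyruvate kinase started with 130 uM ADP (final). Buffer TEA 50 mM pH 7.2 with KCl, MgCl2, BSA, Tween-20; titration-based qHTS with fitted concentration-effect curves.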
Giardia growth: blocks growth of Giardia lamblia trophozoites | Giardia lamblia trophozoite growth inhibition | 1,500 tested, 5% active | Potency, µM (top dose mostly 57.5 µM), for inactives: at the highest dose activity change, negative = inhibition, actives largely listed as inhibitors | shares compounds with Giardia FBPA inh-1 | AID 2785;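 also: trophozoites exposed to compound for 48 h at 37 °C; % is scaled to controls: 0 for no effect and ±100 for the full control effect; nearly all actives have a fitted effect of over 70% in size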
Mammal cell tox: counter-screen for Giardia aldolase inhibitors: mammalian cell toxicity | shares compounds with Giardia FBPA inh-1 | mammalian cell viability counter-screen, qHTS | Potency, µM (titrated, usually from 57.5 µM), without a hit: at the highest dose viability change, negative = toxicity, actives largely listed as inhibitors | 1,500 tested, 4% active;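 also: Chinese hamster ovary cells used as mammalian cytotoxicity surrogate; viability measured as cellular ATP by luminescence; compound exposure lasted 48 h before reading; % is scaled to controls: 0 for no effect and ±100 for the full control effect; nearly all actives have a fitted effect of over 60% in size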
Giardia FBPA inh-2: confirmation of Giardia fructose-bisphosphate aldolase inhibitors; 1,500 tested, 5% active; Potency, µM (series often up to 57.5 µM), without a hit: at the highest dose activity change, negative = inhibition, most hits filed as inhibitors; AID 2787; shares compounds with Giardia FBPA inh-1; purified Giardia aldolase enzyme activity, qHTS; also: % is scaled to controls: 0 for no effect and ±100 for the full control effect; nearly all actives have a fitted effect of over 45% in size
Rabbit FBPA inh: selectivity test for Giardia aldolase inhibitors: rabbit aldolase | shares compounds with Giardia FBPA inh-1 | Rabbit muscle FBPA enzyme inhibition, selectivity counter-screen | Potency, µM (series often up to 57.5 µM), for the others: top-dose activity, negative = inhibition, most hits filed as inhibitors | 1,500 tested, 4% active | AID 2794; also: % is scaled to controls: 0 for no effect and ±100 for the full control effect; nearly all actives have a fitted effect of over 60% in size
Target sequence (P00883 whole entry, looked up): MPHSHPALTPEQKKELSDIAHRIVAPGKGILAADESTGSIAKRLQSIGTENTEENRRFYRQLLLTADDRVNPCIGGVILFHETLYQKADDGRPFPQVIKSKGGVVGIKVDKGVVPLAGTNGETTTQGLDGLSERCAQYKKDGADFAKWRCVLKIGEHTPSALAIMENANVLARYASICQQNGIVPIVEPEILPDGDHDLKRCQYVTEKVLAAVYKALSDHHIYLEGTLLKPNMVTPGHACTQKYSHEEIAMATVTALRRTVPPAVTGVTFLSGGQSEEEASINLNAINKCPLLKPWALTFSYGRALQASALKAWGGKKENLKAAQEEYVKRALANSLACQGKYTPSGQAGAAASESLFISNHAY
GAPDH counter: counter-screen for Giardia aldolase inhibitors: GAPDH coupling enzyme; shares compounds with Giardia FBPA inh-1; GAPDH coupling enzyme counterscreen, biochemical, qHTS; Potency, µM (titrated, usually from 57.5 µM), without a hit: at the top dose activity change, negative = inhibition, most hits filed as inhibitors; 1,500 tested, 6% active; AID 2795; also: % is scaled to controls: 0 for no effect and ±100 for the full control effect; nearly all actives have a fitted effect of over 55% in size
* hit, by the source's call; ? = inconclusive; nt = not tested or not shown; [ ] = dose if it differs, or a comment. Rows were chosen to be rich in hits. Some 1.1% of all compounds tested hit in one or more screens of this group. Unless noted, calls follow the shape of the dose curve; as a rule, active = well fitted curve in the direction sought with a large enough effect; inconclusive = small, poorly fitted or top-dose-only effect, or another doubt; inactive = no such curve, though single readings can be large; an effect the other way counts as inactive or inconclusive. Potency is read from the fitted curve at half-maximal effect.

SMILES	LmPK inhibitor	Giardia FBPA inh-1	SARS PLpro yeast	RE007 growth inh	Tb PYK inh	Giardia growth	Mammal cell tox	Giardia FBPA inh-2	Rabbit FBPA inh	GAPDH counter
CCC(=O)NC(c1ccc(Cl)cc1Cl)c1ccc2cccnc2c1O (stereo unspecified)	-1%	?	1%	-9%	-13%	nt	nt	nt	nt	nt
CSCc1nnc(NC(=O)c2ccc(S(=O)(=O)N(CC(C)C)CC(C)C)cc2)o1	3%	-19%	29%	nt	nt	nt	nt	nt	nt	nt
CCN(CC)c1ccc(/C=N/NC(=O)c2ccccn2)cc1	-14%	-22%	-2%	12%	-7%	nt	nt	nt	nt	nt
Cn1c(=O)c2c(nc(NNC(=O)C(F)(F)F)n2C)n(C)c1=O	1%	18µM*	0%	-3%	0%	-6%[10.4 µM]	0%	1%	-2%	13%
CN(C1=C(NC(=O)c2ccccc2)C(=O)c2ccccc2C1=O)C1CCS(=O)(=O)C1 (stereo unspecified)	-8%	0.63µM*	-8%	-18%	-28%	25µM*	40µM*	?	?	6.3µM*
Cc1cc(C)nc(/N=c2/ssnc2Cl)c1	4%	?	-18%	-3%	-25%	nt	nt	nt	nt	nt
O=C(c1ccc2nc(-c3ccco3)c(-c3ccco3)nc2c1)N1CCN(c2ccccc2)CC1	0%	?	-11%	7%	-23%	nt	nt	nt	nt	nt
Cc1ccccc1-c1nc2ccccc2c(=O)n1/N=C/c1ccccc1[N+](=O)[O-]	0%	4.5µM*	1%	-5%	-16%	10µM*	?	?	?	35µM*
O=c1cc2oc3cc(O)c(O)cc3c(-c3ccccc3O)c-2cc1O	-21%	16µM*	5%	nt	-20%	-20%	8%	?	-6%	10%
Cc1ccc(C)c(N2CCN(CCN3CCCCC3)CC2)c1	-7%	16µM*	1%	1%	23%	?	-1%	4%	6%	-14%
C[C@@]12C=Cc3occc3[C@H]1CC[C@]13CC(=O)[C@@H](CC[C@H]12)C3	nt	3%	nt	nt	nt	nt	nt	nt	nt	nt
COc1nc(Nc2ccc(O)cc2)nc(OC(C(F)(F)F)C(F)(F)F)n1	1%	-3%	1%	9%	-6%	nt	nt	nt	nt	nt
O=C(CNCc1ccco1)Nc1ccc(N2CCCCCC2)cc1	13%	18µM*	1%	1%	5%	?	-8%	-11%	-15%	-12%
Cc1ccc(C2CC(=O)N3CN(c4ccc(Br)cc4)CSC3=C2C#N)o1 (stereo unspecified)	16%	?	0%	-12%	?	nt	nt	nt	nt	nt
O=C(CNC(=O)c1cccnc1)N=Nc1c(O)[nH]c2c(Br)cc(Br)cc12	1%	28µM*	-3%	2%	-6%	-1%[10.4 µM]	-6%	7%	17%	12%
Cc1cc(C)n2nc(CNS(=O)(=O)c3cccc(Cl)c3)nc2n1	nt	nt	nt	nt	1%	nt	nt	nt	nt	nt
COc1ccc(C(=O)N2CCc3cc(OC)c(OC)cc3C2COc2ccc3c(C)cc(=O)oc3c2)c(OC)c1 (stereo unspecified)	nt	nt	nt	nt	0%	nt	nt	nt	nt	nt
CCOC(=O)c1ccc(NC(=O)CCCn2nc(C)c3sc4ccccc4c3c2=O)cc1	nt	nt	nt	nt	3%	nt	nt	nt	nt	nt
CCOC(=O)[C@H](Cc1ccc(O)cc1)NC(=O)c1ccccc1	nt	-1%	nt	nt	nt	nt	nt	nt	nt	nt
CC(=O)c1ccc(-c2cccc(C3C4C=CCCC4(C)C(=O)N3Cc3ccccc3)c2)cc1 (stereo unspecified)	nt	-3%	nt	nt	nt	nt	nt	nt	nt	nt
CC(=O)c1ccc(NS(=O)(=O)c2cc(-c3cc(C)no3)ccc2C)cc1	nt	nt	nt	nt	1%	nt	nt	nt	nt	nt
COC(=O)CC1C(=O)NCCN1C(=S)NC(=O)c1sc2ccccc2c1Cl (stereo unspecified)	3%	16µM*	1%	-6%	-29%	13%	3%	5%	8%	12%
CC(=O)NNC(=O)c1sc(=S)n2c1[nH]c(=O)c1sccc12	-11%	18µM*	0%	-12%	?	-20%	3%	13%	?	-24%
COc1ccc(NC(=O)CC2C(=O)N(c3ccccc3)C(=O)N2Cc2cccnc2)cc1 (stereo unspecified)	nt	nt	nt	nt	2%	nt	nt	nt	nt	nt
COc1ccc(-n2nc(C(=O)N(C)c3cccc(C(F)(F)F)c3)c3c4ccccc4n(C)c3c2=O)cc1	nt	nt	nt	nt	-12%	nt	nt	nt	nt	nt
SMILES	LmPK inhibitor	Giardia FBPA inh-1	SARS PLpro yeast	RE007 growth inh	Tb PYK inh	Giardia growth	Mammal cell tox	Giardia FBPA inh-2	Rabbit FBPA inh	GAPDH counter
Cc1ccc(NC(=O)Cn2cccc2)c(C)c1	1%	2%	17%	-14%	5%	nt	nt	nt	nt	nt
CCOC(=O)c1c(O)c(O)c(C(=O)OCC)n1-c1ccccc1	1%	20µM*	2%	-12%	-10%	19%	-7%	-16%	-27%	-18%
COc1ccc(CNc2ncc(-c3ccccc3)n2C)cc1	6%	18µM*	-3%	-15%	14%	-18%	25%	1%	1%	9%
Cn1c(N)c(N2CCCCC2)c(=O)n(CC(=O)Nc2cccc(C#N)c2)c1=O	nt	nt	15%	-13%	-1%	nt	nt	nt	nt	nt
C[C@]12O[C@H](C[C@]1(O)CO)n1c3ccccc3c3c4c(c5c6ccccc6n2c5c31)CNC4=O	nt	nt	nt	nt	-7%	nt	nt	nt	nt	nt
O=S(=O)(c1ccc2ccccc2c1)N1CCOCC1	-1%	5%	1%	-19%	0%	nt	nt	nt	nt	nt
COC(=O)c1sc(NC(=S)NC(=O)c2cc(OC)c(OC)c(OC)c2)nc1C	-1%	3.2µM*	3%	-4%	1%	2%[10.4 µM]	-8%	7%	7%	10%
CCCCN(c1ccccc1)S(=O)(=O)c1cccc(C(=O)O)c1	4%	?	1%	1%	4%	nt	nt	nt	nt	nt
CN(C)S(=O)(=O)c1ccc(NC(=S)NC(=O)c2cccs2)cc1	7%	18µM*	0%	-23%	-2%	-9%[10.4 µM]	-17%	7%	5%	11%
Cc1ccccc1OCCNc1cc(N2CCN(CCO)CC2)ccc1[N+](=O)[O-]	5%	2%	-4%	-15%	-8%	nt	nt	nt	nt	nt
O=C(NN1C(=O)/C(=C/C=C/c2ccco2)SC1=S)c1ccncc1	-9%	7.1µM*	1%	7%	-23%	-21%[38.3 µM]	-15%	?	?	-27%
CO/N=C/C(C#N)c1ncc(C(F)(F)F)cc1Cl (stereo unspecified)	3%	20µM*	-1%	6%	-9%	?	7%	1%	1%	-4%
CC[C@H]1OC(=O)C[C@@H](O)[C@H](C)[C@@H](O[C@@H]2O[C@H](C)C[C@H](N(C)C)[C@@H]2O)[C@@H](CC=O)C[C@@H](C)C(=O)/C=C\[C@]2(C)O[C@H]2[C@@H]1C	nt	nt	nt	nt	-7%	nt	nt	nt	nt	nt
